In PubChem BioAssay (EPA / NIEHS):
“And” between values parts separate entries of the source, which are not always exact repeats. Equal entries are not always repeated. The source holds several records for some structures; these can differ, active in one and inactive in another. The source made the active and inactive calls. Rule for the calls: active = hit-call score of the fitted dose curve at least 0.9, where 1 is the maximum; inactive = score below 0.9.

Experiments:
[1] = ATG_EGR_CIS: Attagene CIS-FACTORIAL HepG2 Assay for human Early Growth Response 1 (EGR1) (AID 2282938); conditions: HepG2 Attagene CIS-FACTORIAL EGR reporter mRNA; actives raise or lower the signal
Summary of the method: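 Endpoint derived by bidirectional fitting versus DMSO vehicle. Method: cis-promoter reporter units transfected into HepG2, 24 h dosing, RNA isolation, RT-PCR with 6-FAM primer extension and HpaI digestion, then capillary electrophoresis fluorescence detection.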

[2] = ATG_M_19_CIS: Attagene CIS-FACTORIAL HepG2 Assay for M19 Transcription Factor (Internal Marker) (AID 2282939); conditions: HepG2 Attagene CIS-FACTORIAL M19 internal marker reporter; actives raise or lower the signal
Summary of the method: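 Chemical-treated HepG2 (24 h) with MRTU constructs; reporter transcripts detected by fluorescent RT-PCR fragment analysis on capillary electrophoresis. Internal background marker, DMSO as baseline.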

[3] = ATG_ERE_CIS: Attagene CIS-FACTORIAL HepG2 Assay for Estrogen Response Element (ERE) (AID 2282940); conditions: HepG2 ERE cis-reporter, Attagene RNA transcript; actives raise or lower the signal
Summary of the method: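 Human liver cells (HepG2) bearing transiently transfected, promoter-regulated reporter units were exposed 24 h. Reporter mRNA induction was detected by capillary electrophoresis of labelled RT-PCR products and fitted bidirectionally to DMSO.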

[4] = ATG_Ets_CIS: Attagene CIS-FACTORIAL HepG2 Assay for human Erythroblast Transformation Specific (ETS) (AID 2282941); conditions: HepG2 ETS cis-reporter transcription; AC50: actives raise or lower the signal unless noted; outcome: actives raise or lower the signal unless noted
Summary of the method: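 Steps: transfect HepG2 with multiple reporter units; treat compound 24 h; isolate RNA, DNase-treat, reverse-transcribe; PCR-amplify, label with 6-FAM, digest with HpaI; separate by capillary electrophoresis. Activity fitted both directions versus DMSO.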

[5] = target: Hepatocyte nuclear factor 3-beta (Homo sapiens) (UniProt Q9Y261); experiment: ATG_FoxA2_CIS: Attagene CIS-FACTORIAL HepG2 Assay for human Forkhead box A2 (FOXA2) (AID 2282942); conditions: HepG2 cis-reporter transcription factor activity, 24 h; actives raise or lower the signal
Summary of the method: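 Measured: reporter mRNA induction or loss in HepG2 transiently carrying multiple cis-regulated reporter units, 24 h after dosing. Quantified by RT-PCR plus capillary electrophoresis, normalised to DMSO.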

[6] = ATG_GATA_CIS: Attagene CIS-FACTORIAL HepG2 Assay for human GATA Binding Protein (AID 2282944); conditions: HepG2 GATA cis-element reporter, Attagene multiplex mRNA; actives raise or lower the signal
Summary of the method: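 Transfected cis-reporter HepG2 cells were treated with chemicals for 24 hours. Total RNA was then converted to cDNA, amplified with reporter-specific primers and analysed by fluorescent capillary electrophoresis, using DMSO-treated wells as baseline.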

[7] = ATG_GLI_CIS: Attagene CIS-FACTORIAL HepG2 Assay for human Zinc Finger Protein GLI1 (AID 2282945); conditions: HepG2, Attagene cis-factorial reporter mRNA, GLI element; actives raise or lower the signal
Summary of the method: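 HepG2 cells transiently transfected with cis-promoter multiplexed reporter units report endogenous transcription factor activity. After 24 h chemical exposure, reporter mRNA was quantified by RT-PCR, 6-FAM labelling, HpaI digestion and capillary electrophoresis, with bidirectional fitting against DMSO.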

[8] = target: Bile acid receptor (Homo sapiens) (UniProt Q96RI1); experiment: ATG_IR1_CIS: Attagene CIS-FACTORIAL HepG2 Assay for human Nuclear Receptor Subfamily 1 Group H Member 4 (NR1H4), IR1 submotif (AID 2282946); conditions: IR1 reporter transcription, actives raise or lower the signal
Summary of the method: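 Transient MRTU transfection, HepG2; 24 h dosing; RNA → RT-PCR → 6-FAM primer extension → HpaI digest → capillary electrophoresis fluorescence. Gain/loss of signal fitted relative to DMSO.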

[9] = ATG_GRE_CIS: Attagene CIS-FACTORIAL HepG2 Assay for human Glucocorticoid Response Elements (GRE) (AID 2282947); conditions: HepG2 GRE cis-reporter, Attagene multiplex mRNA; AC50: actives raise or lower the signal unless noted; outcome: actives raise or lower the signal unless noted
Summary of the method: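 Following 24 h chemical exposure of transiently transfected HepG2 cells, total RNA was reverse-transcribed and reporter cDNA amplified, fluorescently labelled and sized by capillary electrophoresis. Signal gain or loss was fitted relative to DMSO vehicle.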

[10] = ATG_FoxO_CIS: Attagene CIS-FACTORIAL HepG2 Assay for human Forkhead box O (FoxO) (AID 2282943); conditions: HepG2 Attagene cis-reporter, FoxO element, mRNA; actives raise or lower the signal
Summary of the method: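 Values reflect reporter mRNA induction or loss in HepG2 cells 24 h post-dosing, fitted bidirectionally with DMSO as negative control and baseline. Detection used RT-PCR and fluorescence capillary electrophoresis.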

Sequence of Hepatocyte nuclear factor 3-beta (Homo sapiens) (Q9Y261 whole entry, looked up): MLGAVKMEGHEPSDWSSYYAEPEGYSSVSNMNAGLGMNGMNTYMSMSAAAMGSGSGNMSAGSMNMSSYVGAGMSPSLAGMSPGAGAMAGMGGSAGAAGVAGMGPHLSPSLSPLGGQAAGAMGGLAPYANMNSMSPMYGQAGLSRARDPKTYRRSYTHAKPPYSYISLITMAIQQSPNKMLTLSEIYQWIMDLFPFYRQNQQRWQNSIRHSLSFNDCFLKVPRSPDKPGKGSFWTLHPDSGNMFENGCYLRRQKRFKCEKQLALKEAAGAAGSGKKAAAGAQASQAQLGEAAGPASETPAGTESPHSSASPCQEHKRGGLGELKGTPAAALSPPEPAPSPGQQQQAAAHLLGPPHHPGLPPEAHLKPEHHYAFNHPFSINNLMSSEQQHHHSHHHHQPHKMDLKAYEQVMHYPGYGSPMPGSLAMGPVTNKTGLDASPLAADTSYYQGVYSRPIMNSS
Sequence of Bile acid receptor (Homo sapiens) (Q96RI1 whole entry, looked up): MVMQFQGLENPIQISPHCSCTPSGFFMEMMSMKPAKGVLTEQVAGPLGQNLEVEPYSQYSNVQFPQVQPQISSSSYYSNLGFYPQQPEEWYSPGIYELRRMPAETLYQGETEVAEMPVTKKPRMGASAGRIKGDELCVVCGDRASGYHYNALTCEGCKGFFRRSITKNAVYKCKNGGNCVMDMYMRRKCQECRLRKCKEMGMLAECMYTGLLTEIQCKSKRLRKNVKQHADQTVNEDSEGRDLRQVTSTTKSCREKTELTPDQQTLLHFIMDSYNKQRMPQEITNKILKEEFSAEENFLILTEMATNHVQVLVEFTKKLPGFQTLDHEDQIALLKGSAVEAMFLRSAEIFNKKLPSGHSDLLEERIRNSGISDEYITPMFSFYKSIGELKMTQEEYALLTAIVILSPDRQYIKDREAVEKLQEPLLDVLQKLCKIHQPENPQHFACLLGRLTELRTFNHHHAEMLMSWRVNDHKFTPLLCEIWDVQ

Compound | outcome [1] | outcome [2] | outcome [3] | outcome [4] | outcome [5] | outcome [6] | outcome [7] | outcome [8] | outcome [9] | outcome [10] | AC50 [3] | AC50 [5] | AC50 [1] | AC50 [4] | AC50 [7] | AC50 [8]
COc1cc(OC)nc(NC(=O)NS(=O)(=O)Nc2ccccc2C(=O)N(C)C)n1 | inactive | inactive | inactive | inactive | inactive | inactive | inactive | inactive | inactive | – | – | – | – | – | – | –
CC=O | inactive | inactive | inactive | inactive | inactive | inactive | inactive | inactive | inactive | – | – | – | – | – | – | –
FCOC(C(F)(F)F)C(F)(F)F | inactive | inactive | inactive | inactive | inactive | inactive | – | inactive | inactive | inactive | – | – | – | – | – | –
FC(F)=C(F)C(F)(F)C(F)(F)C(F)(F)C(F)F | inactive | inactive | inactive | inactive | inactive | inactive | – | inactive | inactive | inactive | – | – | – | – | – | –
O=C(F)C(F)(F)C(F)(F)C(F)(F)C(F)F | inactive | inactive | inactive | inactive | inactive | inactive | inactive | – | inactive | inactive | – | – | – | – | – | –
C=CC(=O)OCCC(F)(F)C(F)(F)C(F)(F)C(F)(F)C(F)(F)C(F)(F)F | inactive | inactive | – | inactive | inactive | inactive | – | inactive | inactive | inactive | 30.9 µM (active) | – | – | – | – | –
COCC1CCC(CO)CC1 (configuration not stated) | inactive | inactive | – | inactive | inactive | inactive | inactive | – | inactive | inactive | 24.4 µM (active) | – | – | – | – | –
CC1CCC(CO)CC1 (configuration not stated) | inactive | inactive | – | inactive | inactive | inactive | inactive | – | inactive | – | 20 µM (active) and 27.1 µM (active) | – | – | – | – | –
Oc1cccc2c(O)cccc12 | inactive | inactive | – | inactive | – | inactive | – | inactive | inactive | inactive | 12.3 µM (active) | 0.0859 µM (active) | – | – | – | –
Cc1cc(Cc2cc(C)cc(C(C)(C)C)c2O)c(O)c(C(C)(C)C)c1 | – | inactive | inactive | – | – | inactive | – | – | inactive | – | – | 128 µM (active) | 100 µM (active) | 79.4 µM (active) | 165 µM (active) | 169 µM (active)
C=Cc1ccc(O)c(OC)c1 | inactive | inactive | inactive | inactive | inactive | inactive | – | – | inactive | inactive | – | – | – | – | – | –
CCC(=O)O | inactive | inactive | inactive | inactive | inactive | inactive | inactive | – | inactive | inactive | – | – | – | – | – | –
C[N+](C)(CCCNS(=O)(=O)CCC(F)(F)C(F)(F)C(F)(F)C(F)(F)C(F)(F)C(F)(F)F)CC(=O)[O-] | inactive | inactive | – | inactive | inactive | inactive | inactive | – | – | – | 0.0122 µM (active) | – | – | – | – | –
NNC(=O)CCCCC(=O)NN | inactive | inactive | inactive | inactive | inactive | inactive | inactive | inactive | inactive | – | – | – | – | – | – | –
Cc1cccc2c1ccc1ccccc12 | inactive | inactive | – | inactive | inactive | inactive | inactive | inactive | inactive | – | 10.2 µM (active) | – | – | – | – | –
CCN(CC)CC | inactive | inactive | – | inactive | inactive | inactive | inactive | inactive | inactive | inactive | – | – | – | – | – | –
CC1CNCC(C)O1 (configuration not stated) | inactive | inactive | – | inactive | inactive | inactive | inactive | inactive | inactive | inactive | – | – | – | – | – | –
O=S(=O)(O)C(F)(F)C(F)(F)C(F)(F)C(F)(F)C(F)(F)C(F)(F)C(F)(F)C(F)(F)C(F)(F)C(F)(F)F | inactive | inactive | – | inactive | inactive | inactive | inactive | inactive | inactive | inactive | – | – | – | – | – | –
O=C(CC(=O)C(F)(F)C(F)(F)C(F)(F)F)c1cccs1 | inactive | inactive | inactive | – | inactive | inactive | – | – | inactive [setting not given] | – | – | – | – | 12.1 µM [setting not given] (active) | – | –
CCc1cccc(CC)c1NC(=O)C(=O)O | inactive | inactive | – | inactive | inactive | inactive | inactive | inactive | inactive | inactive | – | – | – | – | – | –
Cc1cncc(C)c1 | inactive | inactive | – | inactive | inactive | inactive | inactive | inactive | – | inactive | – | – | – | – | – | –
Cc1cc(=O)oc2cc(O)ccc12 | inactive | inactive | – | inactive | inactive | inactive | inactive | – | – | inactive | – | – | – | – | – | –
O=C1c2ccc(O)c(O)c2C(=O)c2c(O)ccc(O)c21 | inactive | inactive | – | inactive | inactive | inactive | inactive | inactive | – | inactive | – | – | – | – | – | –
